Source: PubChem BioAssay AID720597 (Broad Institute, 2013)
Potency and affinity values are given separately. Active and inactive are the calls of the source.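 Rule for the calls: active = fitted half-maximal dose no more than twice the top valid tested dose, for compounds that lower signal; inconclusive = fit invalid, or curve flat with activity between -70 and -30; inactive = potency past limit, curve flat within ±30, or signal increasing.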

Target: NAD-dependent protein deacylase sirtuin-5, mitochondrial (Homo sapiens) (UniProt Q9NXA8)
Test: SIRT5 deacylase inhibitors, dose response, biochemical, fluorescence imaging, cherry-pick, set 6 (AID 720597);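 note: lower AMC signal can also come from blocking the trypsin step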
Settings: Purified SirT5, succinyl-peptide-AMC/trypsin fluorescence; series mostly up to 15 µM

NAD-dependent protein deacylase sirtuin-5, mitochondrial (Homo sapiens), sequence (Q9NXA8 whole entry, looked up): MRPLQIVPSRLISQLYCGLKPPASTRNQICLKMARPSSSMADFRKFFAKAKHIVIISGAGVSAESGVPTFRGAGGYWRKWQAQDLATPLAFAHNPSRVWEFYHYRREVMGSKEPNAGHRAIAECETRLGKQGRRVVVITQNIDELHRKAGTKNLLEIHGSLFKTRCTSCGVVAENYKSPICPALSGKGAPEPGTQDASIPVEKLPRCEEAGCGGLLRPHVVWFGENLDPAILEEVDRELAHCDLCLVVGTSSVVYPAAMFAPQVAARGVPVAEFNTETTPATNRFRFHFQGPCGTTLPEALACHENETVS

SMILES	outcome
C[C@@H]1CN([C@@H](C)CO)C(=O)c2cccc(NC(=O)c3ccncc3)c2O[C@@H]1CN(C)S(C)(=O)=O	inactive
CC(C)NC(=O)N1[C@H](CN(C)C(=O)c2ccccc2)[C@@H](c2ccccc2)[C@@H]1CO	inactive
COc1ccc(C#Cc2ccc([C@@H]3[C@H](CO)N4C(=O)CN(C(=O)c5cccnc5)C[C@@H]34)cc2)cc1	inactive
O=C(C[C@H]1CC[C@@H](NC(=O)c2ccccc2)[C@H](CO)O1)NCCc1ccncc1	inactive
C[C@@H]1CCCCO[C@@H](CN(C)Cc2ccc(Cl)c(Cl)c2)[C@H](C)CN([C@@H](C)CO)C(=O)c2cc(NS(=O)(=O)c3cccs3)ccc2O1	inactive
CCCC(=O)Nc1ccc2c(c1)OC[C@H](C)N(Cc1ccccc1)C[C@H](C)[C@@H](OC)CN(C)C2=O	inactive
O=C(C[C@@H]1C[C@H]2c3cc(NC(=O)c4ccc5c(c4)OCO5)ccc3O[C@H]2[C@H](CO)O1)NCc1ccc(Oc2ccccc2)cc1	inactive
CCCC(=O)Nc1ccc2c(c1)OC[C@@H](C)N(Cc1ccccc1)C[C@H](C)[C@@H](OC)CN(C)C2=O	inactive
C[C@@H]1CCCCO[C@H](CN(C)Cc2ccc(C(F)(F)F)cc2)[C@H](C)CN([C@H](C)CO)C(=O)c2cc(NC(=O)c3ccncc3)ccc2O1	inactive
O=C(CC1CC1)N1CC2(C1)[C@@H](c1ccccc1)[C@@H](CO)N2Cc1cccc(F)c1	inactive
C[C@H]1CN([C@@H](C)CO)C(=O)c2cc(NC(=O)Cn3cnnn3)ccc2O[C@@H]1CN(C)S(=O)(=O)c1ccc(F)cc1	inactive
C[C@@H]1CN([C@H](C)CO)C(=O)c2cc(NS(=O)(=O)c3cccs3)ccc2O[C@@H](C)CCCCO[C@@H]1CN(C)Cc1ccc(C(F)(F)F)cc1	inactive
C[C@@H]1CN([C@H](C)CO)C(=O)c2cc(C#CC(C)(C)O)cnc2O[C@H]1CN(C)C(=O)CC1CC1	inactive
C[C@H](CO)N1C[C@H](C)[C@H](CN(C)Cc2cccc(C(F)(F)F)c2)Oc2ncc(C#Cc3ccccc3)cc2C1=O	inactive
C[C@@H]1CN([C@H](C)CO)C(=O)c2cccc(NC(=O)Nc3ccc(C(F)(F)F)cc3)c2O[C@H]1CN(C)C(=O)Nc1cccc2ccccc12	inactive
Cc1ccc(-c2ccc3c(c2)O[C@@H](CN(C)Cc2ccccn2)[C@H](C)CN([C@@H](C)CO)S3(=O)=O)cc1	inactive
CC(C)CC#Cc1ccc2c(c1)O[C@@H](CN(C)S(=O)(=O)c1cccc(F)c1)[C@@H](C)CN([C@H](C)CO)S2(=O)=O	inactive
C[C@H]1CN([C@@H](C)CO)C(=O)Cc2cc(NC(=O)Nc3ccc(F)cc3)ccc2O[C@@H]1CN(C)C	inactive
CCS(=O)(=O)N1CC(=O)N2[C@H](CO)[C@H](c3ccc(C4=CCCCC4)cc3)[C@@H]2C1	inactive
O=C(C[C@@H]1C[C@@H]2c3cc(NC(=O)NC4CCCCC4)ccc3O[C@@H]2[C@H](CO)O1)NCCc1ccccc1	inactive
Cc1cccc(-c2ccc([C@H]3[C@H](CO)N4CCCCN(S(=O)(=O)c5cccc(C)c5)C[C@@H]34)cc2)c1	inactive
C[C@@H](O)C#Cc1ccc([C@@H]2[C@H]3CN(C(=O)c4cccc(F)c4)CCCCN3[C@H]2CO)cc1	inactive

SMILES	outcome
CC(=O)N(C)C[C@H]1Oc2ncc(C3=CCCC3)cc2C(=O)N([C@H](C)CO)C[C@H]1C	inactive
O=C(NCC[C@H]1CC[C@H](NC(=O)C2CC2)[C@H](CO)O1)c1cc(Cl)cc(Cl)c1	inactive
CN(C)C(=O)c1cccc(-c2ccc([C@@H]3[C@@H](CO)N4CCCCN(S(C)(=O)=O)C[C@@H]34)cc2)c1	inactive
CC(C)C#Cc1cnc2c(c1)C(=O)N([C@@H](C)CO)C[C@H](C)[C@@H](CN(C)C(=O)CN1CCOCC1)O2	inactive
CO[C@H](CN(C)Cc1nccs1)[C@@H](C)CN([C@@H](C)CO)S(=O)(=O)c1ccc(C)cc1	inactive
CCCC#Cc1ccc([C@H]2[C@H]3CN(S(=O)(=O)Cc4ccccc4)CCCCN3[C@H]2CO)cc1	inactive
CCCNC(=O)N1[C@H](CO)[C@@H](c2ccccc2)C12CN(C(=O)CC1CC1)C2	inactive
C[C@H]1CN([C@@H](C)CO)C(=O)c2ccccc2-c2ccccc2CO[C@@H]1CN(C)Cc1cccc(C(F)(F)F)c1	inactive
C[C@H](CO)N1C[C@H](C)[C@@H](CN(C)Cc2ccc(Cl)c(Cl)c2)OCCCC[C@H](C)Oc2ccc(NS(=O)(=O)c3cccs3)cc2C1=O	inactive
CN(C)C(=O)[C@H]1[C@H](CO)[C@H]2Cn3c(ccc(-c4ccc(F)cc4)c3=O)[C@@H]1N2CCc1ccccc1	inactive
CC1C(=O)N2CCCc3cc(S(=O)(=O)N4CCCC4)cc1c32 (centres undefined)	inactive
COc1ccc(CN(C)C[C@H]2Oc3ccc(NS(=O)(=O)c4ccc(Cl)cc4)cc3CC(=O)N([C@@H](C)CO)C[C@@H]2C)cc1	inactive
COc1ccc(NC(=O)Nc2ccc3c(c2)C(=O)N([C@@H](C)CO)C[C@@H](C)[C@@H](CN(C)Cc2ccc(C(F)(F)F)cc2)O3)cc1	inactive
O=C(Nc1ccccc1F)N1CC(=O)N2[C@H](C1)[C@@H](c1ccc(C#CC3CCCC3)cc1)[C@@H]2CO	inactive
C[C@@H]1CN([C@@H](C)CO)C(=O)Cc2cc(NC(=O)Nc3ccc(F)cc3)ccc2O[C@H]1CN(C)C	inactive
COc1ccc(S(=O)(=O)N(C)C[C@H]2OCCCC[C@H](C)Oc3ccc(NS(=O)(=O)c4ccc(C)cc4)cc3C(=O)N([C@H](C)CO)C[C@@H]2C)cc1	inactive
C[C@H]1CN([C@@H](C)CO)C(=O)c2cc(NS(=O)(=O)c3ccc(Cl)cc3)ccc2O[C@H]1CN(C)Cc1ccc(Cl)c(Cl)c1	inactive
C[C@H]1CN([C@@H](C)CO)S(=O)(=O)c2ccc(C3=CCCCC3)cc2O[C@H]1CN(C)S(=O)(=O)c1ccc(F)cc1	inactive
C[C@H]1CN([C@@H](C)CO)S(=O)(=O)c2ccc(C#CC3CC3)cc2O[C@H]1CN(C)C(=O)c1ccccn1	inactive
C[C@H](CO)N1C[C@H](C)[C@@H](CN(C)S(=O)(=O)c2cccc(F)c2)Oc2ncc(C#CC3CCCCC3)cc2C1=O	inactive
COc1ccc(NC(=O)N(C)C[C@H]2Oc3cc(C#CCC(C)C)ccc3S(=O)(=O)N([C@H](C)CO)C[C@H]2C)cc1	inactive
C[C@@H]1CCCCO[C@H](CN(C)C(=O)Cc2ccccc2)[C@@H](C)CN([C@H](C)CO)C(=O)c2cc(NS(=O)(=O)c3cn(C)cn3)ccc2O1	inactive

SMILES	outcome
C[C@@H]1CN([C@H](C)CO)C(=O)Cc2cc(NC(=O)Cc3cn(C)c4ccccc34)ccc2O[C@@H]1CN(C)C	inactive
COc1ccc(CN(C)C[C@@H]2Oc3ccc(NC(=O)Nc4ccc(OC)cc4)cc3C(=O)N([C@@H](C)CO)C[C@H]2C)cc1	inactive
COc1ccc(S(=O)(=O)Nc2ccc3c(c2)C(=O)N([C@@H](C)CO)C[C@H](C)[C@H](CN(C)Cc2ccc(C(F)(F)F)cc2)OCCCC[C@@H](C)O3)cc1	inactive
C[C@@H]1CN([C@H](C)CO)C(=O)c2cccc(NC(=O)c3ccncc3)c2O[C@@H]1CN(C)S(C)(=O)=O	inactive
C[C@H](CO)N1C[C@H](C)[C@H](CN(C)Cc2ccc(-c3ccccc3)cc2)Oc2ccc(NC(=O)CCCCCC(=O)Nc3ccccc3N)cc2C1=O	inactive
C[C@@H]1CN([C@H](C)CO)C(=O)c2cccc(NC(=O)c3ccncc3)c2O[C@H]1CN(C)S(C)(=O)=O	inactive
CN(C)CCCNC(=O)C[C@H]1CC[C@H]2[C@@H](COC[C@H](O)CN2S(=O)(=O)c2ccc(F)cc2)O1	inactive
COc1cccc(S(=O)(=O)N(C)C[C@@H]2Oc3cc(C4=CCCCC4)ccc3S(=O)(=O)N([C@H](C)CO)C[C@H]2C)c1	inactive
C[C@H]1CN([C@@H](C)CO)S(=O)(=O)c2ccc(-c3cncnc3)cc2O[C@H]1CN(C)Cc1ccc(Oc2ccccc2)cc1	inactive
CCCNC(=O)N1[C@H](CO)[C@H](c2ccccc2)C12CN(C(=O)CC1CC1)C2	inactive
CCN(C[C@@H]1[C@@H](c2ccccc2)[C@H](CO)N1C(=O)C1CC1)C(=O)NC1CCCC1	inactive
C=CCOC(=O)[C@@H]1[C@H]2C(=O)O[C@H](c3ccccc3)[C@H](c3ccccc3)N2[C@H](c2ccc(OCCOC(=O)[C@@H]3C[C@@H]4C(=O)N[C@@H](Cc5ccccc5)C(=O)N4[C@@H]3c3ccc(O)cc3)cc2)[C@@]12C(=O)Nc1ccc(I)cc12	inactive
COc1ccc(C#Cc2ccc([C@@H]3[C@H]4CN(C(=O)c5cccnc5)CC(=O)N4[C@H]3CO)cc2)cc1	inactive
COCC(=O)N1[C@H](CO)[C@@H](c2ccccc2)C12CN(Cc1cc(F)ccc1F)C2	inactive
CC(C)CC#Cc1ccc2c(c1)O[C@@H](CN(C)C(=O)c1cccc(F)c1)[C@H](C)CN([C@@H](C)CO)S2(=O)=O	inactive
Cc1noc(C)c1NC(=O)Nc1cccc2c1O[C@H](CN(C)Cc1ccc(Oc3ccccc3)cc1)[C@H](C)CN([C@@H](C)CO)C2=O	inactive
O=S(=O)(c1ccc(F)cc1)N1CCCCN2[C@@H](CO)[C@H](c3ccc(C#CC4CCCC4)cc3)[C@@H]2C1	inactive
C[C@H]1CN([C@@H](C)CO)C(=O)c2cc(NC(=O)CCN3CCOCC3)ccc2O[C@H]1CN(C)C(=O)Nc1ccc2c(c1)OCO2	inactive
CCCC#Cc1ccc([C@H]2[C@H]3CN(C(=O)Cc4cccnc4)CC(=O)N3[C@H]2CO)cc1	inactive
C[C@H]1CN([C@@H](C)CO)S(=O)(=O)c2ccc(C3=CCCC3)cc2O[C@@H]1CN(C)Cc1ccccc1	inactive
